# Reference: PubChem BioAssay (EPA / NIEHS)
# Inconclusive results are not listed. Calls of active or inactive are those of the source. The calls were made as follows, unless noted: active = hit-call score of the fitted dose curve at least 0.9, where 1 is the maximum; inconclusive = response in the unintended direction; inactive = score below 0.9.
# How the values were obtained:
# [1] = biological target: Nuclear receptor subfamily 1 group I member 2 (Homo sapiens) (UniProt O75469); experiment: NVS_NR_hPXR: NovaScreen (NVS) Nuclear Receptor Binding Assay for human Pregnane X Receptor (PXR) (AID 2283365);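 also: a drop in FRET signal versus DMSO baseline means the compound binds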
# Summary of the method: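 Human PXR protein, cell-free; compound added, incubated 2 h, TR-FRET read. Signal decrease vs DMSO = binding. Screened 25 uM duplicate, actives re-run as dilution series.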
# [2] = biological target: mouse Estrogen Receptor alpha (Era), Esr1 (gene 13982) (UniProt P19785); experiment: NVS_NR_mERa: NovaScreen (NVS) Nuclear Receptor Binding Assay for mouse Estrogen Receptor alpha (Era) (AID 2283378);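 also: hit means loss of bound radioligand signal relative to DMSO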
# Summary of the method: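 Extracted mouse Era incubated with tritiated or iodinated radioligand plus test chemical, 18 h. Bound fraction separated on filters, counted by scintillation. DMSO = negative control/baseline; duplicate single-point at 25 uM, then concentration-response follow-up.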
# [3] = biological target: Estrogen receptor beta (Homo sapiens) (UniProt Q92731); experiment: OT_ER_ERbERb_1440: Odyssey Thera (OT) 24-hour HEK293T Protein-Complementation Assay for Estrogen Receptor-beta/-beta Homodimer (AID 2283380);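 also: scored as signal increase over DMSO baseline for both agonists and antagonists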
# Summary of the method: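 HEK293T cells stably expressing ER beta LBD (aa 310-547) homodimer fragment-complementation reporter, dosed 24 h. Cells formaldehyde-fixed, Draq5-stained; gain in nuclear (agonist) or nuclear plus cytoplasmic (antagonist) fluorescence versus DMSO read by laser scanning cytometry.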
# [4] = biological target: Estrogen receptor (Homo sapiens) (UniProt P03372); experiment: OT_ERa_GFPERaERE_0120: Odyssey Thera (OT) 2-hour HeLa Transcription Induction Assay for Estrogen Receptor (AID 2283382)
# Summary of the method: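 Fluorescence microscopy read-out: inducible fluorescent protein reporter in HeLa cells, imaged 2 h post-dose. Signal increase over DMSO negative control fitted as single primary endpoint via high content image analysis.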
# [5] = biological target: Bile acid receptor (Homo sapiens) (UniProt Q96RI1); experiment: OT_FXR_FXRSRC1_1440: Odyssey Thera (OT) 24-hour HEK293T Protein-Complementation Assay for Farnesoid X receptor/SRC-1 Co-activator (AID 2283384)
# Summary of the method: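 Fluorescence readout, 24 h post-dose, HEK293T; FXR and SRC-1 fused to complementary reporter fragments, association reconstitutes signal. Positive-direction fit vs DMSO baseline.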
# [6] = biological target: Retinoic acid receptor RXR-alpha (Homo sapiens) (UniProt P19793); experiment: OT_NURR1_NURR1RXRa_0480: Odyssey Thera (OT) 8-hour HEK293T Protein Complementation Assay for Nurr1/retinoid X receptor (RXR) (AID 2283385)
# Summary of the method: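 Read-out: fluorescence from protein-fragment complementation between Nurr1 and RXRα in human HEK293T cells, 8 h after dosing. DMSO served as negative control; increased signal counted as activity.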
# [7] = biological target: Retinoic acid receptor RXR-alpha (Homo sapiens) (UniProt P19793); experiment: OT_NURR1_NURR1RXRa_1440: Odyssey Thera (OT) 24-hour HEK293T Protein Complementation Assay for Nurr1/retinoid X receptor (RXR) (AID 2283386)
# Summary of the method: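 Fluorescence PCA read-out; HEK293T; 24 h post-dose; bait/prey fused to reporter fragments; gain-of-signal fit vs DMSO negative control.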
# PGR (gene 5241) = PGR (gene 5241) (UniProt P06401); experiment: NVS_NR_hPR: NovaScreen (NVS) Nuclear Receptor Binding Assay for human Progestron Receptor (PR) (AID 2283360);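 also: active means loss of bound radioligand signal versus DMSO baseline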
# Summary of the method: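 Radioligand competition binding on receptor extracted from T47D cells, read by scintillation counting 18 h after dosing. Loss of signal versus DMSO; primary screen in duplicate at 25 uM, actives followed in concentration series.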
# [8] = biological target: Glucocorticoid receptor (Homo sapiens) (UniProt P04150); experiment: NVS_NR_hGR: NovaScreen (NVS) Nuclear Receptor Binding Assay for human Glucocorticoid Receptor (GR) (AID 2283363);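 as to AC50: activity is loss of specific radioligand binding signal relative to DMSO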
# Summary of the method: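 Filter scintillation readout of tritiated/iodinated radioligand displaced by test chemical; cell-free extracted protein; 16 h. DMSO = negative control/baseline. Duplicate single-point 25 uM screen, then concentration-response on actives.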
# [9] = biological target: human Norepinephrine Transporter (NET), SLC6A2 (gene 6530) (UniProt P23975); experiment: NVS_TR_hNET: NovaScreen (NVS) Transporter Assay for human Norepinephrine Transporter (NET) (AID 2283377);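 also: cell-free membrane protein extracted from CHO cells expressing human NET; displacement of radioligand from human NET seen as loss of scintillation signal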
# Summary of the method: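 CHO cell extracts expressing the transporter; tritiated or iodinated tracer displaced competitively; filtration plus scintillation readout at 1 h. Single-point duplicates at 25 uM, concentration series for follow-up; activity = signal drop relative to DMSO.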
# [10] = biological target: Retinoic acid receptor alpha (Homo sapiens) (UniProt P10276); experiment: NVS_NR_hRARa_Agonist: NovaScreen (NVS) Nuclear Receptor Binding Assay for human Retinoic Acid Alpha Receptor Agonism (RAR) (AID 2283361)
# Summary of the method: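 TR-FRET signal, 2 h post-dosing; cell-free extracted protein; DMSO = baseline, positive fitting direction; 25 uM single-point duplicate, then concentration series for actives.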
# [11] = biological target: human Thyroid Receptor Alpha (TRa), THRA (gene 7067) (UniProt P10827); experiment: NVS_NR_hTRa_Antagonist: NovaScreen (NVS) Nuclear Receptor Binding Assay for human Thyroid Receptor Alpha Antagonism (TRa) (AID 2283362);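 also: activity is loss of signal relative to DMSO baseline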
# Summary of the method: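 Extracted protein, cell-free; 1 h incubation after dosing; AlphaLISA chemiluminescence binding readout. DMSO = baseline/neg ctrl; signal loss = activity. Primary: duplicate, 25 uM; secondary: conc. series on actives.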
# [12] = biological target: Peroxisome proliferator-activated receptor gamma (Homo sapiens) (UniProt P37231); experiment: NVS_NR_hPPARg: NovaScreen (NVS) Nuclear Receptor Binding Assay for human Peroxisome Proliferator-activated Receptor gamma (PPARg) (AID 2283370)
# Summary of the method: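 Chemicals were tested first in duplicate at 25 uM, then in concentration series if active. Binding to cell-free PPARg protein was measured by fluorescence polarization after 2 h, with loss of signal scored against DMSO.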
# [13] = biological target: Estrogen receptor (Homo sapiens) (UniProt P03372); experiment: OT_ERa_GFPERaERE_0480: Odyssey Thera (OT) 8-hour HeLa Transcription Induction Assay for Estrogen Receptor (AID 2283381; active = hit-call score of the fitted dose curve at least 0.9, where 1 is the maximum; inactive = score below 0.9)
# Summary of the method: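 GFP-ERE reporter, HeLa, 8 h exposure. Readout: fluorescence microscopy, high-content image analysis. Fit direction positive vs DMSO negative control.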
# [14] = biological target: guinea pig Sigma Receptor, Non-selective Binding, SIGMAR1 (gene 100135589) (UniProt Q60492); experiment: NVS_OR_gSIGMA_NonSelective: NovaScreen (NVS) Nuclear Receptor Binding Assay for guinea pig Sigma Receptor, Non-selective Binding (AID 2283367)
# Summary of the method: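 Membranes from guinea pig brain incubated with radioligand and test chemical for 1 h, then filtered and scintillation-counted. Duplicate primary testing at 25 uM, with concentration-series follow-up for actives.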
# [15] = biological target: rat Serotonin Transporter (SERT), Slc6a4 (gene 25553) (UniProt P31652); experiment: NVS_TR_rSERT: NovaScreen (NVS) Transporter Assay for rat Serotonin Transporter (SERT) (AID 2283375)
# Summary of the method: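 Filtration-based radiodetection quantified loss of specific radioligand binding in rat forebrain membranes after 1 hour of chemical exposure, relative to DMSO. Chemicals were first tested in duplicate at 25 uM.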
# [16] = biological target: Agonist Androgen Response Element (ARE), AR (gene 367) (UniProt P10275); experiment: OT_AR_ARELUC_AG_1440: Odyssey Thera (OT) 24-hour CHO-K1 Luciferase Assay for Agonist Androgen Response Element (ARE) (AID 2283379)
# Summary of the method: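 Gain-of-signal reporter endpoint: cells (CHO-K1, hamster) are treated 24 h, luciferin/ATP reagent added, and luminescence compared with DMSO baseline.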
# Chain of mouse Estrogen Receptor alpha (Era), Esr1 (gene 13982) (P19785 whole entry, looked up): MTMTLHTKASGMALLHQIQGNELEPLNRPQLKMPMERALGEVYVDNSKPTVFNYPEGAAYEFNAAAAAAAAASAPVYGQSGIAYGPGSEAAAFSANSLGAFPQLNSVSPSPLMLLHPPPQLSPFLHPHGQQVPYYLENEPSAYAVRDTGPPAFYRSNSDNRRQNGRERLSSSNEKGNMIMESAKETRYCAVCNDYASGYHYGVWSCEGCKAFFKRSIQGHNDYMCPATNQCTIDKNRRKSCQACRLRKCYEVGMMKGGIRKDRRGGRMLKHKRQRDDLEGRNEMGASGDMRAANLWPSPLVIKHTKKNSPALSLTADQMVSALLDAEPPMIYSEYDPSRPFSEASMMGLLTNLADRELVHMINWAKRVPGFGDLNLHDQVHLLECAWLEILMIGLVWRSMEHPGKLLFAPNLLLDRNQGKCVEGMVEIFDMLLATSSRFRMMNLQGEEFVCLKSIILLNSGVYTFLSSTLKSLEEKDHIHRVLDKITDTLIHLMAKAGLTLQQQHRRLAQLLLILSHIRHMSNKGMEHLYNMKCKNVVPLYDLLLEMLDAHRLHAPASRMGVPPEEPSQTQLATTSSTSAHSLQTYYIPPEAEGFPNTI
# Chain of Retinoic acid receptor RXR-alpha (Homo sapiens) (P19793 whole entry, looked up, the tested form may be a part): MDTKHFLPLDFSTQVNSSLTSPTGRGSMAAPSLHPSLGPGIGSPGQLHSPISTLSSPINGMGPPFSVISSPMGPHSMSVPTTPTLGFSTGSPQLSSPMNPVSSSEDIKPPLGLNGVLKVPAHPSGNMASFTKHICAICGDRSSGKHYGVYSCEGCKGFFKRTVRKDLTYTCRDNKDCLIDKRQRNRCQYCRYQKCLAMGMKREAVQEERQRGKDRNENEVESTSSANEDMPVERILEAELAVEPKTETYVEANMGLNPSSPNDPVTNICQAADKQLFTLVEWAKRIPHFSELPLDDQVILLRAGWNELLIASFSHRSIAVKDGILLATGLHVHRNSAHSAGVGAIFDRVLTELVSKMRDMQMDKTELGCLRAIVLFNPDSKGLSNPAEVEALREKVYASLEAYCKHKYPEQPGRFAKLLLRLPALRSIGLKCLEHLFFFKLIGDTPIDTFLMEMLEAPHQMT
# Chain of Estrogen receptor beta (Homo sapiens) (Q92731 whole entry, looked up, the tested form may be a part): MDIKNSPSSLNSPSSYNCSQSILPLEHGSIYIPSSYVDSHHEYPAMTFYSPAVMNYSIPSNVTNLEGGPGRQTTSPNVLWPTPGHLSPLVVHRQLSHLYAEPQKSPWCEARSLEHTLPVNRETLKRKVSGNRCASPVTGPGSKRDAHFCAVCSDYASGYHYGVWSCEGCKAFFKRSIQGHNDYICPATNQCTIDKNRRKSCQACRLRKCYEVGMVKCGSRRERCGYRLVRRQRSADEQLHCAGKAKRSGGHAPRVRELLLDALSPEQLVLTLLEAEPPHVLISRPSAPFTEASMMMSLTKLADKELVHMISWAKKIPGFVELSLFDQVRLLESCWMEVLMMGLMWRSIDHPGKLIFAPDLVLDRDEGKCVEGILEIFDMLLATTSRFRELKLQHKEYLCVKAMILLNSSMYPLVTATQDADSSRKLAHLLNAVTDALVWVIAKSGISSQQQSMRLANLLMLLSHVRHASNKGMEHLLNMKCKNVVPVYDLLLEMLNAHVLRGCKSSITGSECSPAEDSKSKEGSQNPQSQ
# Chain of Peroxisome proliferator-activated receptor gamma (Homo sapiens) (P37231 whole entry, looked up): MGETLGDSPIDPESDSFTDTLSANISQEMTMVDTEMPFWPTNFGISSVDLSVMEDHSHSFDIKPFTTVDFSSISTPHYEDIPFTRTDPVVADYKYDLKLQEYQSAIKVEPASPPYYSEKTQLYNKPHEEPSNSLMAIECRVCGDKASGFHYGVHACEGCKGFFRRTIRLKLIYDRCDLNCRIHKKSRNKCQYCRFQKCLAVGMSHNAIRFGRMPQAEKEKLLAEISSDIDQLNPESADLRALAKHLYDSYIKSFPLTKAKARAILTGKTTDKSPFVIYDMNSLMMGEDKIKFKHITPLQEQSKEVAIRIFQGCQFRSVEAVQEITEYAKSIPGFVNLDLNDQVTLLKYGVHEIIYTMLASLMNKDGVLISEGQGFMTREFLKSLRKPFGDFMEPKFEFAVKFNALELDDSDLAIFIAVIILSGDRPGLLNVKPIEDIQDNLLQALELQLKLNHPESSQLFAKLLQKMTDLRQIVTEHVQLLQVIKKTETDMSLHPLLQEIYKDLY
# Chain of Glucocorticoid receptor (Homo sapiens) (P04150 whole entry, looked up): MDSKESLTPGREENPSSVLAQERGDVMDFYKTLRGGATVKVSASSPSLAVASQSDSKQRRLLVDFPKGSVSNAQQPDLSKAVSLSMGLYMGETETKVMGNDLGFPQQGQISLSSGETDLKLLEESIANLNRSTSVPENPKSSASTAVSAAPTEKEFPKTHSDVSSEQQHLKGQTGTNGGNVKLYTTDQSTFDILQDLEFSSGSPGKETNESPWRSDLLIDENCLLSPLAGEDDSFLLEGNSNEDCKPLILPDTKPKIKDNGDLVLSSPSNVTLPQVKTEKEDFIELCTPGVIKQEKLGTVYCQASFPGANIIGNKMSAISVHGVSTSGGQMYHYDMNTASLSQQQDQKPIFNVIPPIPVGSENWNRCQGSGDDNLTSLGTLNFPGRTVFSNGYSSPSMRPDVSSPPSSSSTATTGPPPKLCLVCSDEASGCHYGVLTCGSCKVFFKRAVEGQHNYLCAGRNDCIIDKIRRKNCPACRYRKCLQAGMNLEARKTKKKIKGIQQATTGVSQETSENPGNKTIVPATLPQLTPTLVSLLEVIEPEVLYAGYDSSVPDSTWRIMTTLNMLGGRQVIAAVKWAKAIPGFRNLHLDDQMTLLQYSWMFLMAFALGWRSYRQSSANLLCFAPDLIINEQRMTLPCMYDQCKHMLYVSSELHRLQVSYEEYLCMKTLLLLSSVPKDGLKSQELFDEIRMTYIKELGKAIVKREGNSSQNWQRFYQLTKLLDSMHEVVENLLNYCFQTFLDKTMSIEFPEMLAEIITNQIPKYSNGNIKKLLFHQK
# Chain of Estrogen receptor (Homo sapiens) (P03372 whole entry, looked up): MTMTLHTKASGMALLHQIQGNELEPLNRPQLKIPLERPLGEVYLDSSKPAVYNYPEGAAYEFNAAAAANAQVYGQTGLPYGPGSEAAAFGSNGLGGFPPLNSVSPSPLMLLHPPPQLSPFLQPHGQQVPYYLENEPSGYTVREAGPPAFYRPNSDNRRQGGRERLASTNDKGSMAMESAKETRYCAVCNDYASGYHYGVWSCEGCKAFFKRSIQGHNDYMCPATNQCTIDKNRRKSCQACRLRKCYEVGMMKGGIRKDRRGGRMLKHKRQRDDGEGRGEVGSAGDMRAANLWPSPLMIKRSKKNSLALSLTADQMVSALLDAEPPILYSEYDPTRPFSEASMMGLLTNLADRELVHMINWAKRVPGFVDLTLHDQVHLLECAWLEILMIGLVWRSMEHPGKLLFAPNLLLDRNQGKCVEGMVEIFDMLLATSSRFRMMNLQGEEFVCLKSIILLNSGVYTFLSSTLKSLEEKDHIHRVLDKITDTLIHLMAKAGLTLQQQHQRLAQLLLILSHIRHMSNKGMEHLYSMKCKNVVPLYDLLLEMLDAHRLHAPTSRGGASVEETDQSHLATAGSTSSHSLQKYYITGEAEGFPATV
# Chain of Nuclear receptor subfamily 1 group I member 2 (Homo sapiens) (O75469 whole entry, looked up): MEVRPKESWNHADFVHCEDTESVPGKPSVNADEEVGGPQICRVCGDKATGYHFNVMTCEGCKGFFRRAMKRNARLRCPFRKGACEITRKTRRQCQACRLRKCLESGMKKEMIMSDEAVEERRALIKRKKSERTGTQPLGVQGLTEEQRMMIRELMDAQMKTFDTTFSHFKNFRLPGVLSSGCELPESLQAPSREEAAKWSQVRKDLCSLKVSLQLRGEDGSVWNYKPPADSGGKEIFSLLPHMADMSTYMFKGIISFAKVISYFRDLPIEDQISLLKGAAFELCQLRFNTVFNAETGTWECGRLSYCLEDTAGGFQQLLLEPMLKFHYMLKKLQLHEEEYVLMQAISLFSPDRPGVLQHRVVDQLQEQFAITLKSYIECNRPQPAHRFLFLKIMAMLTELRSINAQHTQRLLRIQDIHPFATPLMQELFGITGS
# Chain of Bile acid receptor (Homo sapiens) (Q96RI1 whole entry, looked up, the tested form may be a part): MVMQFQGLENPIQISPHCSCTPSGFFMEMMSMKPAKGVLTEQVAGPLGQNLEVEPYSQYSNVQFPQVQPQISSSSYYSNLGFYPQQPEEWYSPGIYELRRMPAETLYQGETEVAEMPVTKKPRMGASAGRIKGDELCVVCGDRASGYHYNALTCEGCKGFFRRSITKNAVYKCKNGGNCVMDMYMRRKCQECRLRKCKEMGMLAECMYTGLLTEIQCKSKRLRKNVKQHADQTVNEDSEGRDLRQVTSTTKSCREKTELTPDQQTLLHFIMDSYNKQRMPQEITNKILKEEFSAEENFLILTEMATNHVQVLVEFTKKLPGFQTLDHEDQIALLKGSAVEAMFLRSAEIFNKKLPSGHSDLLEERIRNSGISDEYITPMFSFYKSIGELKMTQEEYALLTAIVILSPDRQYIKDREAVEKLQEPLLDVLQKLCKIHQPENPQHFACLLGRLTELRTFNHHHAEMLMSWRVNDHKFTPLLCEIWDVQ
# Chain of Retinoic acid receptor alpha (Homo sapiens) (P10276 whole entry, looked up): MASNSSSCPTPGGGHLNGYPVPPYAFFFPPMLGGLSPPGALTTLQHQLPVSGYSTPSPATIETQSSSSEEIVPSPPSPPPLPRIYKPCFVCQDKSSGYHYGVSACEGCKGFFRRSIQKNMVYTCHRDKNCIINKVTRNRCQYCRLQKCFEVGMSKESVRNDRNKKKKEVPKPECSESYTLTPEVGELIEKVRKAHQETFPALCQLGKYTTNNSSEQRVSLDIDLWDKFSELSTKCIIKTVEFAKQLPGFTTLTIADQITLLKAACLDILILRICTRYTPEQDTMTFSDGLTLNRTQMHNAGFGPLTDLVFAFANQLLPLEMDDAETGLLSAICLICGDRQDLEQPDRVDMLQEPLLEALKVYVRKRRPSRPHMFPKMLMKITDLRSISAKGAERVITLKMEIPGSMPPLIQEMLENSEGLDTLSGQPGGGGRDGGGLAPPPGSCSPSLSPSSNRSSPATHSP
smiles,measurement,setting,value
CC(CCC(=O)O)(c1ccc(O)cc1)c1ccc(O)cc1,outcome,[1],inactive
same,AC50,[2],6.23 µM (active)
same,AC50,[3],52.3 µM (active)
same,AC50,[4],35.7 µM (active)
same,outcome,[5],inactive
same,outcome,[6],inactive
same,outcome,[7],inactive
CC/C=C\C/C=C\C/C=C\CCCCCCCC(=O)OC,outcome,PGR (gene 5241),inactive
same,AC50,[8],8.39 µM (active)
same,AC50,[9],11.1 µM (active)
N#Cc1ccc(C2CCCc3cncn32)cc1 (configuration not stated),outcome,[1],inactive
same,outcome,[2],inactive
same,AC50,[4],15.8 µM (active)
same,outcome,[7],inactive
O=S(=O)(O)c1ccc(N=Nc2c(O)ccc3ccccc23)cc1,AC50,[10],31.9 µM (active)
same,AC50,[11],17.1 µM (active)
same,AC50,[8],17.2 µM (active)
same,AC50,[12],20.7 µM (active)
same,outcome,[3],inactive
same,outcome,[4],inactive
same,outcome,[6],inactive
same,outcome,[7],inactive
CCC(C)c1ccccc1 (configuration not stated),outcome,PGR (gene 5241),inactive
CO[Si](CCCS)(OC)OC,outcome,[8],inactive
CC1=NN(c2ccc(S(=O)(=O)O)cc2)C(=O)C1N=Nc1ccccc1 (configuration not stated),AC50,[8],12.8 µM (active)
same,outcome,[12],inactive
same,outcome,[13],inactive
same,outcome,[4],inactive
same,outcome,[7],inactive
CCCCc1ccc(Cl)cc1,outcome,[1],inactive
same,outcome,[3],inactive
same,outcome,[13],inactive
same,outcome,[4],inactive
same,outcome,[5],inactive
same,outcome,[6],inactive
CCCCCCCCCCCCc1ccc(O)cc1,outcome,[1],inactive
same,outcome,[12],inactive
same,outcome,[2],inactive
same,AC50,[3],0.981 µM (active)
same,AC50,[13],444 nM (active)
same,AC50,[4],0.612 µM (active)
CCOC(=O)/C=C\C(=O)OCC,outcome,[8],inactive
CCN(CC)c1cccc(C)c1,AC50,[14],38.5 µM (active)
Oc1ccc(/C=C/c2cc(O)cc(O)c2)cc1,outcome,[15],inactive
COc1ccc(C(=O)c2ccccc2)c(O)c1,outcome,[16],inactive
C=C[Si](OCCOC)(OCCOC)OCCOC,AC50,[2],10.5 µM (active)
CC(C)(c1ccccc1)c1ccc(Nc2ccc(C(C)(C)c3ccccc3)cc2)cc1,outcome,[2],inactive
